The values below come from PubChem BioAssay.

A short description of assay [1]: blockers of polyQ-driven CASP3 activation – cell-based (AID 1583). As to conditions: polyglutamine-induced caspase-3 activation, cell assay; stronger effect = higher value;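 tested at 10 µM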.
Assay [2] is described as follows: yeast 75Q aggregation reduction – 75Q-TubU reporter (AID 1593). As to conditions: Yeast 75Q polyglutamine aggregation reporter.
Assay [3] is described as follows: restoration of touch response, mutant HTT neurons – whole organism, C. elegans mechanosensory neurons, N-terminal huntingtin (AID 1599). The settings on record: C. elegans polyQ-huntingtin mechanosensory neurons, stronger effect = higher value.
Assay [4] is described as follows: blockers of cytochrome c efflux from mitochondria – biochemical, purified mitochondria (AID 1603).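 Further: mouse liver mitochondria challenged with calcium chloride; signal normalized to the plate average as 100%.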 As to conditions: stronger effect = lower value.
Assay [5] is described as follows: polyglutamine aggregate formation blockers (AID 1604). As to conditions: polyglutamine-induced protein aggregation inhibition assay; stronger effect = higher value; tested at 2.5 µM.
A short description of assay [6]: glutamate transport activators, MN-1 cells, MN-1 cell line (AID 1612).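 Further: tested at 1 µM final; 0% = mean of DMSO vehicle wells on each plate; positive means more glutamate uptake than control and negative means less.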 The settings on record: MN-1 motor neuron cells, stronger effect = higher value.
The nature of assay [7]: 75Q-TubH aggregate inhibition, S. cerevisiae, yeast (AID 1616). The settings on record: S. cerevisiae 75Q-TubH polyglutamine aggregation suppression; stronger effect = higher value.
A short description of assay [8]: signal quenchers or enhancers, Cy5 substrate/SSB – biochemical, NIH Clinical Collection, E. coli SSB, artefact control for HCV NS3 helicase inhibitor project (AID 743268). The settings on record: Cy5-oligo bound E. coli SSB, fluorescence interference.
Assay [9] relates to Hepatitis C virus NS3 helicase. Briefly: blockers of NS3h binding to DNA – biochemical, fluorescence polarization, NIH Clinical Collection, primary screen (AID 743270). The settings on record: NS3 helicase binding to Cy5-dT15 DNA, stronger effect = higher value, concentration not given here.
The target of assay [10] is Single-stranded DNA-binding protein (Escherichia coli (strain K12)) (UniProt P0AGE0). In words: SSB-ssDNA binding inhibitors – biochemical, fluorescence polarization, NIH Clinical Collection, counter-screen for HCV NS3 helicase inhibitor project (AID 743271; in the data active means inhibition above about 28%). As to conditions: E. coli SSB-DNA binding, stronger effect = higher value, concentration not given here. A general note: Fluorescence polarisation rises when a labelled molecule tumbles more slowly, as on binding a larger partner.

Assay [11] is described as follows: compounds distorting NS3 helicase fluorescence signal – biochemical, NIH Clinical Collection, artefact control for HCV NS3 helicase inhibitor project (AID 743272).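 Further: HCV NS3 helicase with a Cy5 labelled single stranded DNA probe.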 As to conditions: fluorescence interference counterscreen, HCV NS3 helicase assay; stronger effect = lower value.
Assay [12] in a line: modulation of C. elegans fzo-1 (AID 1259413).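 Further: fzo-1 mutant C. elegans worms in liquid wells.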 The settings on record: C. elegans fzo-1 modulator screen, mean read-out; stronger effect = higher value.
Assay [13] concerns the target Mitogen-activated protein kinase 7 (Homo sapiens) (UniProt Q13164). Briefly: Gal4-ERK5 driven luciferase induction – cell-based, HTS, primary screen (AID 1508626;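 active means luciferase signal above three times the same-plate solvent-only control wells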;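 further: luciferase driven by Gal4-ERK5 fusion binding five Gal4 sites before minimal TATA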). The settings on record: HeLa Gal4-ERK5 transactivation, 18 h, at 5 µM, stronger effect = higher value.
Assay [14] can be described thus: galactose survival enhancers in mitochondrial complex I cybrids – cell-based, galactose medium, ATP luminescence, primary screen (AID 1645843;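 active means z-score of at least 1.8 in each of two replicates, scored against plate mean and spread of sample wells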;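 further: positive z means more ATP and so rescue of galactose-driven cybrid death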). As to conditions: complex I mutant cybrid cells, 72 h, stronger effect = higher value.
The subject of the next assay is R275C/beta1. In words: BK channel mutant inhibitors and activators – cell-based, U2OS BacMam, thallium flux, beta subunits, selectivity assay, profiling panel (AID 1259406;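 active means thallium flux through the channel raised or lowered by more than 3 SD from vehicle-only wells, actives on both sides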;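 further: initial slope of Thallos dye fluorescence rise after thallium is added; log ratio against the mean of 0.3% DMSO vehicle wells on the same plate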). As to conditions: U2OS BacMam BK variants, at 30 µM.
The test system of another assay is R275C/beta2Delta. Described as above. As to conditions: U2OS BacMam BK variants, at 30 µM.
The next assay deals with R275C/beta4. The description is as above. As to conditions: U2OS BacMam BK variants, at 30 µM.
Another assay deals with R275C/Slo1WT/beta2. Described as above. The settings on record: U2OS BacMam BK variants, at 30 µM.
Assay [15] can be described thus: compounds altering viability of human ES cells (AID 493140).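 Further: cells exposed to compounds for four days before counting.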 The settings on record: human embryonic stem cell survival screen; stronger effect = higher value.

Values joined by “and” are separate entries in the source; they are usually repeats but may differ in a detail not shown here. Equal values may be shown once. For some assays here: Entries with a potency or affinity are not part of this list. Active and inactive are the calls of the source. Unless noted, how the calls were made is not given here.

Sequence of Mitogen-activated protein kinase 7 (Homo sapiens) (Q13164 whole entry, looked up, the tested form may be a part): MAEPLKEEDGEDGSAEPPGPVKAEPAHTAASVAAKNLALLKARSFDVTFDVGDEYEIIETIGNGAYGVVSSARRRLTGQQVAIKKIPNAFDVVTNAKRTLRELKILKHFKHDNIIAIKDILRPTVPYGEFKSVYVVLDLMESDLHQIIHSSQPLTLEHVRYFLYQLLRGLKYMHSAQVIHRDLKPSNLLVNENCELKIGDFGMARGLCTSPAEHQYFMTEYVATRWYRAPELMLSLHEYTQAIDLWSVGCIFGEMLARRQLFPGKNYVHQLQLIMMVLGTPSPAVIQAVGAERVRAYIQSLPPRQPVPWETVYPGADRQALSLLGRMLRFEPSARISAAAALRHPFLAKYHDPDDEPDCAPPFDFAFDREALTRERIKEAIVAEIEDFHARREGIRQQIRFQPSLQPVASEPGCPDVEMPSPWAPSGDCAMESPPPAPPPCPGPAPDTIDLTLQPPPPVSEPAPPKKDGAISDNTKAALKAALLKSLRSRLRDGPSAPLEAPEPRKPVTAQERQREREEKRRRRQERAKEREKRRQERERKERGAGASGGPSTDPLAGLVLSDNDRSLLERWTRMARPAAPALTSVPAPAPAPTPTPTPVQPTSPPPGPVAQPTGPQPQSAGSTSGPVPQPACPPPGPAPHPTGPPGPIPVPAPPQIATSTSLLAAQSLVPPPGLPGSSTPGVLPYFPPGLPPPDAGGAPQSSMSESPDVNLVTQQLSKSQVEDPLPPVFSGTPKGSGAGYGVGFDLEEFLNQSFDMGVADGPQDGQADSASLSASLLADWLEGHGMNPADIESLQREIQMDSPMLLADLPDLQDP

Consider `O=c1[nH]cnc2[nH]ncc12`, for which the inhibition – broadly, the change of the read-out against control, counted positive when it falls – in assay [1] was 14.4%; in [9], -5% (inactive); in [10], -3.53% (inactive). In addition, in assay [2], the score turned out to be 1.09. The same compound showed a rescue above control in assay [3] of 2.94. In addition, the cytochrome c release ratio in assay [4] came out at 0.77. In addition, the inhibition of aggregation in assay [5] came to 60.9%. Besides, in assay [6], the glutamate uptake change was -7.44%. In [7], the aggregation suppression score is 1.87. Also, the fluorescence ratio is 1.02 (inactive) in [8] and 0.99 (inactive) in assay [11]. Moreover, in assay [12], the mean signal was 267 (inactive). In addition, the luciferase signal in [13] is 36 AU (inactive). For the same compound, the z-score in assay [14] was 0.315 (inactive) and -0.255 (inactive). Moreover, the log fold change Tl+ flux was 0.0222 (inactive) in the assay with R275C/beta1, 0.0262 (inactive) in the assay with R275C/beta2Delta, 0.0379 (inactive) in the assay on R275C/beta4 and 0.0394 (inactive) in the assay with R275C/Slo1WT/beta2.
Take `NNCCc1ccccc1`: the inhibition is 3.3% in assay [1]; 1.19% (inactive) and -5.91% (inactive) in [9]; -0.87% (inactive) and -0.48% (inactive) in assay [10]. The same compound gave a score in [2] of 0.97. This compound gave a rescue above control in assay [3] of -3.55. For the same compound, in assay [4], the cytochrome c release ratio worked out at 1.02. In assay [5], this compound showed an inhibition of aggregation of 15.4%. The glutamate uptake change in [6] was 2.77%. The same compound returned an aggregation suppression score in assay [7] of 1.47. Moreover, the survival in assay [15] is 9.5 (inactive). The fluorescence ratio in assay [8] is 0.99 (inactive) and 1.14 (inactive); in assay [11], 0.96 (inactive) and 1.02 (inactive). Also, the mean signal in [12] is 213 (inactive). The luciferase signal in [13] was 44 AU (inactive). Moreover, in assay [14], the z-score was 0.14 (inactive) and 0.22 (inactive) and 0.6 (inactive). Further, the log fold change Tl+ flux in the assay with R275C/beta1 was 0.00562 (inactive); in the assay on R275C/beta2Delta, -0.0402 (inactive); in the assay with R275C/beta4, -0.0112 (inactive); with R275C/Slo1WT/beta2, 0.022 (inactive).
On to `COc1ccc(Cl)cc1C(=O)NCCc1ccc(S(=O)(=O)NC(=O)NC2CCCCC2)cc1`, for which the values for the inhibition in assay [1], in assay [9] and in assay [10] were 0.35%, -2.27% (inactive) and 1.05% (inactive), respectively. This compound came in with a score in assay [2] of -0.18. For the same compound, the cytochrome c release ratio in [4] stood at 1.09. In addition, the inhibition of aggregation in assay [5] was determined as 45%. In assay [6], the glutamate uptake change worked out at 34.4%. The aggregation suppression score in [7] turned out to be 1.07. Besides, the survival in assay [15] was 5.42 (inactive). Moreover, the fluorescence ratio in assay [8] and in assay [11] was 0.97 (inactive) each time. The mean signal in assay [12] was 242 (inactive). In [13], the luciferase signal was 52 AU (inactive). Further, the log fold change Tl+ flux in the assay with R275C/beta1 is 0.142 (active); in the assay with R275C/beta2Delta it was 0.0874 (inactive); in the assay with R275C/beta4, 0.162 (active); in the assay with R275C/Slo1WT/beta2, 0.00644 (inactive).
Consider `N[C@@H]1CONC1=O`, for which the inhibition was 3.67% in assay [1]; 5.94% (inactive) and -1.36% (inactive) in [9]; 2.98% (inactive) and 0.29% (inactive) in assay [10]. In assay [2], this compound returned a score of 1.72. For the same compound, the rescue above control in [3] was -2.84. In addition, the cytochrome c release ratio in [4] worked out at 0.8. In [5], this compound displayed an inhibition of aggregation of 65.4%. In [6], the glutamate uptake change is -3.66%. The same compound had an aggregation suppression score in assay [7] of 1.32. Further, in [15], the survival is 4.33 (inactive). Moreover, the fluorescence ratio in [8] is 0.99 (inactive) and 1.05 (inactive); in assay [11], 0.95 (inactive) and 1.03 (inactive). Further, in [12], the mean signal was 211 (inactive). Besides, the luciferase signal in assay [13] is 64 AU (inactive). The z-score in assay [14] is 0.55 (inactive) and 0.975 (inactive). The log fold change Tl+ flux with R275C/beta1 was 0.00647 (inactive) and 0.0301 (inactive); in the assay with R275C/beta2Delta, 0.0216 (inactive) and -0.0265 (inactive); with R275C/beta4, 0.00356 (inactive); in the assay on R275C/Slo1WT/beta2, -0.00809 (inactive).
Regarding `NS(=O)(=O)c1cc2c(cc1Cl)NCNS2(=O)=O`, the inhibition was -3.39% in assay [1], -5% (inactive) in assay [9] and -3.53% (inactive) in [10]. Further, in [2], the score is 1.21. Besides, the rescue above control in assay [3] turned out to be 7.5. Further, the cytochrome c release ratio in [4] amounted to 1.08. The inhibition of aggregation in [5] amounted to 3.17%. Further, the glutamate uptake change in [6] worked out at 8.53%. This compound also returned an aggregation suppression score in assay [7] of 0.805. In addition, the survival in assay [15] was 7.5 (inactive). In addition, the fluorescence ratio is 0.125 (active) in assay [8] and 1 (inactive) in assay [11]. In addition, in assay [12], the mean signal is 233 (inactive). Moreover, in assay [13], the luciferase signal is 96 AU (inactive). The z-score in [14] is 0.29 (inactive) and 0.995 (inactive). For the same compound, the log fold change Tl+ flux was 0.0065 (inactive) in the assay with R275C/beta1, -0.0287 (inactive) with R275C/beta2Delta, 0.00368 (inactive) in the assay with R275C/beta4 and 0.0144 (inactive) in the assay on R275C/Slo1WT/beta2.
